Among the data in the supplement of paper PMC9446081 are relative enzymatic activity values, retold here.

What all share (experiment): relative enzymatic activity vs untreated control (fraction); higher = less inhibition
Holding throughout (settings): 100 µM; incubation time: 2 h at 37 C

For test [1], the system named is DNA gyrase. The procedure: (§1)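 In vitro enzymatic inhibition assays (ProFoldin kits) for 12 purified essential E. coli enzymes or complexes, each treated with 218 active antibacterial compounds at 100 µM for 2 h at 37°C. Read-outs were fluorescence or absorbance (phosphate detection, dye binding), converted to activity via standard curves and expressed relative to untreated DMSO controls.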

For test [2], the target named is DNA helicase (UniProt P0ACB1). As to the method:
as §1

Test [3] concerns the target DNA ligase (UniProt B1XA82). The procedure: as §1
In test [4] the target is DNA polymerase (UniProt P10443). The procedure: as §1
Sequence of DNA polymerase (P10443 whole entry): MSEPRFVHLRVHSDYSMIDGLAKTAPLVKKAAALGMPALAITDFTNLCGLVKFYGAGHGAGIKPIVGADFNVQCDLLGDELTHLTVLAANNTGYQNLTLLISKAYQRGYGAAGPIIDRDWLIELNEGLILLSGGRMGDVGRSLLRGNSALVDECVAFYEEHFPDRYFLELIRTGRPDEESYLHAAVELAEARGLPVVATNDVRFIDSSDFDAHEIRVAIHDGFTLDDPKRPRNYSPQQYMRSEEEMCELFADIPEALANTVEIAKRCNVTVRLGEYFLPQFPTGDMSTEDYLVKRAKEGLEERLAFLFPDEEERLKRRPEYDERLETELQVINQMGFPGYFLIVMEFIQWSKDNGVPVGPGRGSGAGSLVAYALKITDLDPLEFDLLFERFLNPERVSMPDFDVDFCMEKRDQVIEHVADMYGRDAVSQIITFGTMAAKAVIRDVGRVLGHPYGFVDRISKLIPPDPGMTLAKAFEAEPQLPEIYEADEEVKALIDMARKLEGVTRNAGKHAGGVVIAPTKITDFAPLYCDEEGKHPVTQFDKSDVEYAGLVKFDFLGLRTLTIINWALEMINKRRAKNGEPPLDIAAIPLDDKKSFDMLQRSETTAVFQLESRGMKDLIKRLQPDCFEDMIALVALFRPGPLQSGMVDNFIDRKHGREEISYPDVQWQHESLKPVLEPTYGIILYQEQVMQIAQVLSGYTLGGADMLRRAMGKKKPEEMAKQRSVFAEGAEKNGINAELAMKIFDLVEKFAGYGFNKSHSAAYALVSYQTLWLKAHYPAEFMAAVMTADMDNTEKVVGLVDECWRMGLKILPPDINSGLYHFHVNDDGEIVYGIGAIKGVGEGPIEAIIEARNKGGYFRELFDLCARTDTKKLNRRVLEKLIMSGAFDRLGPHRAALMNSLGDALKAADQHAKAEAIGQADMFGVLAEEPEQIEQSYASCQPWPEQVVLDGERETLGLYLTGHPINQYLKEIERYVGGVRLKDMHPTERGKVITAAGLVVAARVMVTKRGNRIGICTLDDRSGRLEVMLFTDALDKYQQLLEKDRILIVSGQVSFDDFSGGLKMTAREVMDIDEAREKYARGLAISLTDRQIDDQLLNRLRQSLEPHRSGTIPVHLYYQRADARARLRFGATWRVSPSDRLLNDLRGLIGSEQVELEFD
The target in test [5] is DNA primase (UniProt P0ABS7). The procedure: as §1
Sequence of DNA primase (P0ABS7 whole entry): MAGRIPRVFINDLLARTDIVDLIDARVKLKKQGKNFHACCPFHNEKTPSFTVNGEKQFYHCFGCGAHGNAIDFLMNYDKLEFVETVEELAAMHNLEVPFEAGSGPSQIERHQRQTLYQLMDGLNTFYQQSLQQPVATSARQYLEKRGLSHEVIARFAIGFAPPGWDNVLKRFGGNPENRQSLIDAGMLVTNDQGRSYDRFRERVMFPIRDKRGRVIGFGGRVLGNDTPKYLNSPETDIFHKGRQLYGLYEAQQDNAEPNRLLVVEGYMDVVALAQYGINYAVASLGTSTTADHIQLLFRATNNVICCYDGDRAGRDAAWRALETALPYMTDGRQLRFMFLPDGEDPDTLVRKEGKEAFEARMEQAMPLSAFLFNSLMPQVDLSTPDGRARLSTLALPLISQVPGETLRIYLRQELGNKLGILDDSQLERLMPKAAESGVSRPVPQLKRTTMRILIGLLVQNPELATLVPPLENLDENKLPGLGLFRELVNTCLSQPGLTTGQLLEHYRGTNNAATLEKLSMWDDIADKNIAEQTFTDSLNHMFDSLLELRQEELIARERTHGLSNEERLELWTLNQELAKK
The target in test [6] is GlmU (UniProt A7ZTU1). The procedure:
as §1

Test [7] has as its target Guanlyate kinase (UniProt Q0TBG1). As to the method: as §1
The target in test [8] is MurA (UniProt Q3YX52). As to the method: as §1
Sequence of MurA (Q3YX52 whole entry): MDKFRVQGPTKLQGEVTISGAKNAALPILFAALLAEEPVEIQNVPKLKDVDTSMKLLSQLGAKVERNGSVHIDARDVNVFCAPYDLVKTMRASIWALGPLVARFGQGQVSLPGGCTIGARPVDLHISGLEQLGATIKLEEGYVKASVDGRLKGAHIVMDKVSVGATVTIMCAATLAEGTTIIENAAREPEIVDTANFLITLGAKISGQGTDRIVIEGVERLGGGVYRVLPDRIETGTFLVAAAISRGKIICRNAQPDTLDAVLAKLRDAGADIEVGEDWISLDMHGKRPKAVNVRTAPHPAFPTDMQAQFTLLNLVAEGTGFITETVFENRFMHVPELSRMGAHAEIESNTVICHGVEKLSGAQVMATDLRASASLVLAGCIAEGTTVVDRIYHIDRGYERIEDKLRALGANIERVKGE
Test [9] has as its target T1, MurD (UniProt P14900).
T1 sequence (whole entry): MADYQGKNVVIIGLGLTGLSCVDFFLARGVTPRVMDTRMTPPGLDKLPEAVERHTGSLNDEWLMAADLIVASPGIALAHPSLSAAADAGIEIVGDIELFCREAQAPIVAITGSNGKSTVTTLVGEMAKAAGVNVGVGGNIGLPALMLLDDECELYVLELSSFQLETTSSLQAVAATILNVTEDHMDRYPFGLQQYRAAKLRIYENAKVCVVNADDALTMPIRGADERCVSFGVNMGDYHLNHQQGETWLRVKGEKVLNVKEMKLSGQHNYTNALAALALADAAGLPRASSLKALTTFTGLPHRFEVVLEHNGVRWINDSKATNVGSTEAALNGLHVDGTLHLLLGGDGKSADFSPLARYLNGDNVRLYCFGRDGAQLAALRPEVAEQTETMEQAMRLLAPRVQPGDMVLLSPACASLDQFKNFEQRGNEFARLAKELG
The procedure: as §1

Test [10] deals with T2, MurF (UniProt P11880).
T2 sequence (whole entry): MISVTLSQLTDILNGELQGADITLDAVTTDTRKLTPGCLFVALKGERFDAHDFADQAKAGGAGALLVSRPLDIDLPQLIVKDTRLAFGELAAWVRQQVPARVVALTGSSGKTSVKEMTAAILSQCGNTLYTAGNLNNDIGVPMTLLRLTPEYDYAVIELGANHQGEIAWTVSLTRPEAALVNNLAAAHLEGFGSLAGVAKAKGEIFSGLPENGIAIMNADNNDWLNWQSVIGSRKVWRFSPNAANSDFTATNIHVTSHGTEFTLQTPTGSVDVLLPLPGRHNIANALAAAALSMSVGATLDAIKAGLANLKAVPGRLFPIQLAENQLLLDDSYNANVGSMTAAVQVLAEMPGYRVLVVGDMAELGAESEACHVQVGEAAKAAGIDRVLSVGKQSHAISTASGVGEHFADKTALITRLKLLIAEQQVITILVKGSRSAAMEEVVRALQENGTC
The procedure: as §1

Test [11] has as its system RNA polymerase. As to the method:
as §1

Molecules are shown by their SMILES. ± gives the standard deviation of the averaged measurements.

Sequence of Guanlyate kinase (Q0TBG1 whole entry): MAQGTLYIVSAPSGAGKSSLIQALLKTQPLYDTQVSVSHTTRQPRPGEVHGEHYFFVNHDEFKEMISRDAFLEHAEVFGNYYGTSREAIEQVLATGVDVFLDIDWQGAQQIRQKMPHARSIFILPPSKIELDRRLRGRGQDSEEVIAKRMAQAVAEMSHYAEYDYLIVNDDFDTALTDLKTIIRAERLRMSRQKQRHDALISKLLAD
Sequence of DNA helicase (P0ACB1 whole entry): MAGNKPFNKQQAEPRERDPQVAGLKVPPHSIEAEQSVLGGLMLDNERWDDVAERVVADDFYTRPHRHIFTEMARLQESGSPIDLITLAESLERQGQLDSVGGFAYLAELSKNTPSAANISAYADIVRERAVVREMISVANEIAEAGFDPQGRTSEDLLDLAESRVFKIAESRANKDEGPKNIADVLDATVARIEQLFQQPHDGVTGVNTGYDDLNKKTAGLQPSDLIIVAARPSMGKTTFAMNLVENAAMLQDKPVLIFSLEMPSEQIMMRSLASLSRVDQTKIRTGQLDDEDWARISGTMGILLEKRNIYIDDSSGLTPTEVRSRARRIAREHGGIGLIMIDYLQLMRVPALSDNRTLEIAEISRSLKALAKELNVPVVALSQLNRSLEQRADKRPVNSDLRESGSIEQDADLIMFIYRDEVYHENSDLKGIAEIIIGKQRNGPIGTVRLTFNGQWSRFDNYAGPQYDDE
Sequence of GlmU (A7ZTU1 whole entry, looked up): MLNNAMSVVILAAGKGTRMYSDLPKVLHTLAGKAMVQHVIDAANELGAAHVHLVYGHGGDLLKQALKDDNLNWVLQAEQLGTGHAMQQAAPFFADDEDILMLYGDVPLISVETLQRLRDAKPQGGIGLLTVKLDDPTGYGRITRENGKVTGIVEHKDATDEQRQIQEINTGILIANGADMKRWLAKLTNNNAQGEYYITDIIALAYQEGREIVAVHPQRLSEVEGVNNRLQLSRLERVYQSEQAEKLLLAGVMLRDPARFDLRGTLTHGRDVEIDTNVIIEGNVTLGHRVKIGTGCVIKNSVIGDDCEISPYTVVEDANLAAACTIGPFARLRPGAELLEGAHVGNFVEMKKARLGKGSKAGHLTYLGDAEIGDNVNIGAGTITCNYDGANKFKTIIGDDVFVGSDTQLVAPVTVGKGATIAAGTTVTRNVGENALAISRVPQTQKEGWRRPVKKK
Sequence of DNA ligase (B1XA82 whole entry): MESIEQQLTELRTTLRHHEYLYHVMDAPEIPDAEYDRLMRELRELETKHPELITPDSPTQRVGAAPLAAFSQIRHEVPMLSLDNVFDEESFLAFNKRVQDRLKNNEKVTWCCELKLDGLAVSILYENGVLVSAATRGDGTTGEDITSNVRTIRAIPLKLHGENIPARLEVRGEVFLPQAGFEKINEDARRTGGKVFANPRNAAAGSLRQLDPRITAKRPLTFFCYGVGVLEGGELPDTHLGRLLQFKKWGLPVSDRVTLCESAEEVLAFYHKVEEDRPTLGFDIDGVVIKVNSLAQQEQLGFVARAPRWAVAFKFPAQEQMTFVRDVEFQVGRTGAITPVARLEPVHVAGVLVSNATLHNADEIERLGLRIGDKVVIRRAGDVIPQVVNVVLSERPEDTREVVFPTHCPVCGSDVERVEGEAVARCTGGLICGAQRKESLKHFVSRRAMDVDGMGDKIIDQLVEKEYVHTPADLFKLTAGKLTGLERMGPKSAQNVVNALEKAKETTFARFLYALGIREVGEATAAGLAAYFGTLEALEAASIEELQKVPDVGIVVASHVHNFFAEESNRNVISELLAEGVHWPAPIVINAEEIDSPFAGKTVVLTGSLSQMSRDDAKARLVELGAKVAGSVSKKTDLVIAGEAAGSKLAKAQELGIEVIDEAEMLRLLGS

In the case of `N[C@@H](C(=O)N[C@@H]1C(=O)N2C(C(=O)O)=C(Cl)CC[C@H]12)c1ccccc1`, the relative enzymatic activity in test [1] is 0.732 ± 0.43; in test [2] it was 0.524 ± 0.089; in [3] it was 0.931 ± 0.12; in test [4], 1.03 ± 0.087; in test [5], 0.831 ± 0.025; in [6] it was 1 ± 0.036. Moreover, the relative enzymatic activity in test [7] was 0.943 ± 0.061; in test [8], 0.582 ± 0.21; in test [9], 0.603 ± 0.4; in [10] it was 0.963 ± 0.22; in test [11], 0.811 ± 0.13.
Take `COC1C=COC2(C)Oc3c(C)c(O)c4c(O)c(c(C=NN5CCN(C6CCCC6)CC5)c(O)c4c3C2=O)NC(=O)C(C)=CC=CC(C)C(O)C(C)C(O)C(C)C(OC(C)=O)C1C` (centres undefined): the relative enzymatic activity was 0.305 ± 0.28 in test [1]; 0.66 ± 0.082 in test [2]; 0.866 ± 0.13 in test [3]; 0.952 ± 0.37 in test [4]; 0.647 ± 0.093 in test [5]; 0.259 ± 0.016 in test [6]. Moreover, the relative enzymatic activity in test [7] came out at 0.435 ± 0.013; in [8], 0.144 ± 0.12; in [9] it was 0.132 ± 0.046; in test [10], 0.4854 ± 0.0039; in [11] it was 0.0856 ± 0.00076.
As to `CC1CCc2c(N3CCC(O)CC3)c(F)cc3c(=O)c(C(=O)O)cn1c23` (centres undefined), the relative enzymatic activity stood at 0.0257 ± 0.036 in test [1]; 0.552 ± 0.1 in test [2]; 0.916 ± 0.018 in test [3]; 1.19 ± 0.29 in test [4]; 0.8373 ± 0.0067 in [5]; 0.9778 ± 0.0021 in [6]. For the same molecule, the relative enzymatic activity in test [7] was 0.957 ± 0.071; in test [8], 0.8065 ± 0.0039; in [9], 0.566 ± 0.37; in test [10], 1.102 ± 0.0015; in test [11], 0.85 ± 0.059.
As to `CCn1cc(C(=O)O)c(=O)c2cc(F)c(N3CCNC(C)C3)c(F)c21.Cl` (centres undefined), the relative enzymatic activity in [1] was determined as 0.0253 ± 0.036; in [2] it was 0.786 ± 0.38; in test [3] it was 1.442 ± 0.0066; in test [4] it was 1.29 ± 0.3; in test [5] it was 0.712 ± 0.2; in test [6] it was 1.09 ± 0.16. For the same molecule, the relative enzymatic activity in test [7] was 1 ± 0.097; in [8], 0.728 ± 0.031; in test [9] it was 0.577 ± 0.38; in [10] it was 0.554 ± 0.78; in test [11], 1.16 ± 0.36.
In the case of `CCN1CCN(C(=O)NC(C(=O)NC2C(=O)N3C(C(=O)O)=C(CSc4nnnn4C)CSC23)c2ccc(O)cc2)C(=O)C1=O` (centres undefined), the relative enzymatic activity in test [1] was 0.414 ± 0.27; in [2] it was 0.636 ± 0.11; in [3], 1.35 ± 0.11; in [4] it was 1.23 ± 0.34; in test [5], 0.673 ± 0.16; in test [6], 1.09 ± 0.17. Also, the relative enzymatic activity in test [7] was 0.828 ± 0.076; in test [8], 0.0994 ± 0.0088; in test [9] it was 0.546 ± 0.35; in [10] it was 0.965 ± 0.23; in test [11] it was 0.96 ± 0.2.
In the case of `CCN1CCN(C(=O)NC(C(=O)NC2C(=O)N3C2SC(C)(C)C3C(=O)[O-])c2ccccc2)C(=O)C1=O.[Na+]` (centres undefined), the relative enzymatic activity in test [1] is 0.801 ± 0.4; in test [2], 0.634 ± 0.2; in test [3], 1.1 ± 0.11; in test [4], 1.32 ± 0.43; in [5], 0.757 ± 0.24; in test [6] it was 0.886 ± 0.12. The relative enzymatic activity in [7] was 0.965 ± 0.12; in [8], 0.612 ± 0.16; in test [9] it was 0.587 ± 0.41; in test [10], 0.938 ± 0.29; in [11], 0.916 ± 0.077.
Consider `COC1C=COC2(C)Oc3c(C)c(O)c4c(O)c(c(C=NN5CCN(C)CC5)c(O)c4c3C2=O)NC(=O)C(C)=CC=CC(C)C(O)C(C)C(O)C(C)C(OC(C)=O)C1C` (centres undefined), for which the relative enzymatic activity in test [1] was determined as 0.468 ± 0.18; in test [2], 0.717 ± 0.33; in [3] it was 0.8414 ± 0.0057; in test [4] it was 0.862 ± 0.32; in [5], 0.507 ± 0.0061; in test [6] it was 0.288 ± 0.02. In addition, the relative enzymatic activity in test [7] was 0.399 ± 0.0045; in test [8], 0.0919 ± 0.015; in test [9], 0.175 ± 0.081; in test [10], 0.464 ± 0.051; in [11] it was 0.0875 ± 0.0034.
As for `N[C@@H]1CC[C@@H](c2ccc(Cl)c(Cl)c2)c2ccccc21`, the relative enzymatic activity worked out at 0.381 ± 0.18 in [1]; 0.0688 ± 0.0028 in test [2]; 0.842 ± 0.083 in [3]; 0.507 ± 0.72 in [4]; 0.749 ± 0.027 in test [5]; 0.646 ± 0.059 in [6]. In addition, the relative enzymatic activity in test [7] stood at 0.924 ± 0.13; in test [8], 0.622 ± 0.57; in test [9], 0.378 ± 0.23; in [10] it was 1.02 ± 0.22; in test [11] it was 0.905 ± 0.019.
As for `Cl.NC1CCN(c2c(F)cc3c(=O)c(C(=O)O)cn(C4CC4)c3c2Cl)C1` (centres undefined), the relative enzymatic activity in test [1] was 0.213 ± 0.3; in test [2], 0.622 ± 0.2; in [3], 0.994 ± 0.13; in test [4], 1.08 ± 0.17; in [5] it was 0.872 ± 0.014; in test [6], 0.974 ± 0.019. The relative enzymatic activity in test [7] was 0.92 ± 0.21; in test [8] it was 0.73669 ± 0.0002; in test [9], 0.606 ± 0.42; in test [10], 0.977 ± 0.24; in test [11], 0.809 ± 0.07.
